Data as given in the supplement of paper PMC10849652.
About 7,900 targets were measured; listed, in parts, are those with a hit and a random draw of the rest. About 0.6% of all pairs of compound and target were hits. A number with no mark means an inactive call.

Columns and labels:
Assay in all cases: log2 fold change, soluble protein after heating vs DMSO (PISA); higher = thermal stabilisation; K562 cells, 10 uM, 30 min; active = over 0.2 and 3.5 SD of the protein, either way, in both replicates (recomputed)
erlotinib = compound: C#Cc1cccc(Nc2ncnc3cc(OCCOC)c(OCCOC)cc23)c1 [erlotinib]
Summary of the method: (§1)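 Quantification of soluble protein used TMTpro 16plex LC-MS/MS, with channel sums equalised. Samples were the supernatant after 21,000xg for 90 min of pooled aliquots from K562 cells (2×10^6 cells/mL) treated with 10 μM compound for 30 min, heated for 3 min over 48°C-58°C, and extracted in PBS with 0.5% NP-40 at 4°C. Values, from duplicates, describe thermal stability against control samples on a log2 fold-change scale.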

[1] = compound: C/C(=N\NC(=O)C1=CC(=CC=C1)S(=O)(=O)N2CCOCC2)/C3=C(C=CC(=C3)Cl)O
Summary of the method: as §1

[2] = compound: C1=CC(=C(C=C1Cl)C2=NC3=NC=CN=C3C(=N2)NC4=CC=NC=C4)F
Summary of the method: as §1

[3] = compound: C1=CC(=CC=C1C2=NC3=C(N2)C=C(C=C3)C(=O)N)OC4=CC=C(C=C4)Cl
Summary of the method: as §1

[4] = compound: C1=CC2=C(C=CC(=C2)/C=C\3/C(=O)NC(=NCC4=CC=CS4)S3)N=C1
Summary of the method: as §1

[5] = compound: C1=CC2=NC=CN=C2C=C1/C=C/3\C(=O)NC(=O)S3
Summary of the method: as §1

[6] = compound: C1=CC=C(C=C1)C2=NC(=C(N2)C3=CC=NC=C3)C4=CC(=C(C=C4)Cl)O
Summary of the method: as §1

[7] = compound: C1=CC=C2C(=C1)C3=NNC4=CC=CC(=C43)C2=O
Summary of the method: as §1

[8] = compound: C1CCN(C1)C(=O)NC2=CC=CC(=C2)NC3=NC=C(C(=N3)NCCC4=CN=CN4)Br
Summary of the method: as §1

[9] = compound: C1CN(CCC1(CC2=CC=C(C=C2)Cl)N)C3=NC=NC4=C3C=CN4
Summary of the method: as §1

IRAK-1-4 Inhibitor I = compound: C1COCCN1CCN2C3=CC=CC=C3N=C2NC(=O)C4=CC(=CC=C4)[N+](=O)[O-] [IRAK-1-4 Inhibitor I]
Summary of the method: as §1

ibrutinib = compound: C=CC(=O)N1CCC[C@@H](n2nc(-c3ccc(Oc4ccccc4)cc3)c3c(N)ncnc32)C1 [ibrutinib]
Summary of the method: as §1

[10] = compound: CC(=O)c1cnc2ccc(-c3cc(Cl)c(O)c(Cl)c3)nc2c1N[C@H]1CC[C@H](CN(C)C)CC1
Summary of the method: as §1

ralimetinib = compound: CC(C)(C)Cn1c(N)nc2ccc(-c3[nH]c(C(C)(C)C)nc3-c3ccc(F)cc3)nc21 [ralimetinib]
Summary of the method: as §1

[11] = compound: CC(C)(O)CC(=O)NCCn1ccc2ncnc(Nc3ccc(Oc4cccc(C(F)(F)F)c4)c(Cl)c3)c21
Summary of the method: as §1

[12] = compound: CC(C)C1=C2N=C(C=C(N2N=C1)NCC3=CC=CC=C3)NCCCCCCN
Summary of the method: as §1

[13] = compound: CC(C)C[C@@H](C=O)NC(=O)[C@H](CC(C)C)NC(=O)[C@H](CC(C)C)NC(=O)OCc1ccccc1
Summary of the method: as §1

pinometostat = compound: CC(C)N(C[C@H]1O[C@@H](n2cnc3c(N)ncnc32)[C@H](O)[C@@H]1O)[C@H]1C[C@@H](CCc2nc3cc(C(C)(C)C)ccc3[nH]2)C1 [pinometostat]
Summary of the method: as §1

[14] = compound: CC1=C(C(CC(=O)N1)C2=CC=C(C=C2)C(F)(F)F)C(=O)NC3=C(C=C4C(=C3)C=NN4)F
Summary of the method: as §1

[15] = compound: CC1=C(C2=C(C=C1)C(=O)C3=CC=CC=C3N2CCCN)C
Summary of the method: as §1

Sequence of UniProt Q9BZF1 (Q9BZF1 whole entry, looked up): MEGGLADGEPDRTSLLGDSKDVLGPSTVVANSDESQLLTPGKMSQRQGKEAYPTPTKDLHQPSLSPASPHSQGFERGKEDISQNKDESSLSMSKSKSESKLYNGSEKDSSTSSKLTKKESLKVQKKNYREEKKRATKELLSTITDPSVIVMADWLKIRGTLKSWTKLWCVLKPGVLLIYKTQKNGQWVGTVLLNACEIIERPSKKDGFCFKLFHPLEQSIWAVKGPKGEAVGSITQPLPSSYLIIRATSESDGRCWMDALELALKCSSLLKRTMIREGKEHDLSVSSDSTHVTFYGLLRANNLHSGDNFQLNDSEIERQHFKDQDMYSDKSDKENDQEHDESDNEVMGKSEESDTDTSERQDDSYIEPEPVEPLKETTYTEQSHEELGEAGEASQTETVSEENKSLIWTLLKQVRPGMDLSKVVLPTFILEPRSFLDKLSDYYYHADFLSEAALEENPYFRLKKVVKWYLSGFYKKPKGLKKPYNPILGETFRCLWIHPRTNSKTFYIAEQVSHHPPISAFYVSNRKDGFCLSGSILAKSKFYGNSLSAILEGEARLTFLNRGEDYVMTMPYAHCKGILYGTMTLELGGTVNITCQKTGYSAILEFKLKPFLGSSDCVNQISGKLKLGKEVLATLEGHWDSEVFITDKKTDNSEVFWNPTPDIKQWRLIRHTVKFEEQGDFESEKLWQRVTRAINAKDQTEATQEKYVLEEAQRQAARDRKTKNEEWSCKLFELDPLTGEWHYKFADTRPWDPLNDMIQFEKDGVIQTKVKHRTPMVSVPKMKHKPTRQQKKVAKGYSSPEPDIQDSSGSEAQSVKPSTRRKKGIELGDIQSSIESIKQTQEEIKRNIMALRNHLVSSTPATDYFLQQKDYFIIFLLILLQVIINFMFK
Sequence of UniProt Q12769 (Q12769 whole entry, looked up): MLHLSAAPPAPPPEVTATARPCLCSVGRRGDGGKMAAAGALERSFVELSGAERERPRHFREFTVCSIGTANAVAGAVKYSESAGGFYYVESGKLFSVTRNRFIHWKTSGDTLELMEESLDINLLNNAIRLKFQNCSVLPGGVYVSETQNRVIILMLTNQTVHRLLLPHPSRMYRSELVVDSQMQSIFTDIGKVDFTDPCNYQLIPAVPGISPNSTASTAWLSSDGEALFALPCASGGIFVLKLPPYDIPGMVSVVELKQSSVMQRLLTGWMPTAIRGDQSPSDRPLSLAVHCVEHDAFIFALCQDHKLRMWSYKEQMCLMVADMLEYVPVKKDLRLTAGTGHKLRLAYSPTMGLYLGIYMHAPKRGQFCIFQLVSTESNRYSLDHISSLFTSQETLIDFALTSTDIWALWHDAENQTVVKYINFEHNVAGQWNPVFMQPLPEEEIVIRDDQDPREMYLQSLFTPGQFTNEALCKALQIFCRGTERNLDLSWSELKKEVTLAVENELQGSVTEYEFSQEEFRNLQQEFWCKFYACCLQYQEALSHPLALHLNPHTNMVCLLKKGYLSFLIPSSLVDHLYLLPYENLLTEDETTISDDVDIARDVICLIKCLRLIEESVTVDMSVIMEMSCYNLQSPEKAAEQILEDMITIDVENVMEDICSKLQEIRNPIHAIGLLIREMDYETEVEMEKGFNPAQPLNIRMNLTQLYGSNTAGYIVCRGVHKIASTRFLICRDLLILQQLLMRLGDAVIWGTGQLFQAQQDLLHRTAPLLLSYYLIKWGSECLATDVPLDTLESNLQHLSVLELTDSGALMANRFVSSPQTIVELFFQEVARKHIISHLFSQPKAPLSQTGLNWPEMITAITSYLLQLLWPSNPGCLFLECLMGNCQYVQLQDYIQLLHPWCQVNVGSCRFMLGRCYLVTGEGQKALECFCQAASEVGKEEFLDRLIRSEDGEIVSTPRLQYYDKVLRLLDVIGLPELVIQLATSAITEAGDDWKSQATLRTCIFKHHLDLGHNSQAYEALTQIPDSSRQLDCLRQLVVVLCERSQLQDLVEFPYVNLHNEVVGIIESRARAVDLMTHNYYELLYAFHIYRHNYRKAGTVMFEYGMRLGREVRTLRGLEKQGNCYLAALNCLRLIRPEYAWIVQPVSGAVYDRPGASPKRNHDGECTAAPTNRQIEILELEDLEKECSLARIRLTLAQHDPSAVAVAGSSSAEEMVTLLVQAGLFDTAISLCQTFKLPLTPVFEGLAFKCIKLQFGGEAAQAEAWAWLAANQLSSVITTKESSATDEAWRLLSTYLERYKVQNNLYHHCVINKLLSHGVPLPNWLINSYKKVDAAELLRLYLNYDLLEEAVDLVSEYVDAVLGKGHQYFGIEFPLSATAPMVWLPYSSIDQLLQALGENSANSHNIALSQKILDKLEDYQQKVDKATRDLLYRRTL
Sequence of UniProt P22059 (P22059 whole entry, looked up): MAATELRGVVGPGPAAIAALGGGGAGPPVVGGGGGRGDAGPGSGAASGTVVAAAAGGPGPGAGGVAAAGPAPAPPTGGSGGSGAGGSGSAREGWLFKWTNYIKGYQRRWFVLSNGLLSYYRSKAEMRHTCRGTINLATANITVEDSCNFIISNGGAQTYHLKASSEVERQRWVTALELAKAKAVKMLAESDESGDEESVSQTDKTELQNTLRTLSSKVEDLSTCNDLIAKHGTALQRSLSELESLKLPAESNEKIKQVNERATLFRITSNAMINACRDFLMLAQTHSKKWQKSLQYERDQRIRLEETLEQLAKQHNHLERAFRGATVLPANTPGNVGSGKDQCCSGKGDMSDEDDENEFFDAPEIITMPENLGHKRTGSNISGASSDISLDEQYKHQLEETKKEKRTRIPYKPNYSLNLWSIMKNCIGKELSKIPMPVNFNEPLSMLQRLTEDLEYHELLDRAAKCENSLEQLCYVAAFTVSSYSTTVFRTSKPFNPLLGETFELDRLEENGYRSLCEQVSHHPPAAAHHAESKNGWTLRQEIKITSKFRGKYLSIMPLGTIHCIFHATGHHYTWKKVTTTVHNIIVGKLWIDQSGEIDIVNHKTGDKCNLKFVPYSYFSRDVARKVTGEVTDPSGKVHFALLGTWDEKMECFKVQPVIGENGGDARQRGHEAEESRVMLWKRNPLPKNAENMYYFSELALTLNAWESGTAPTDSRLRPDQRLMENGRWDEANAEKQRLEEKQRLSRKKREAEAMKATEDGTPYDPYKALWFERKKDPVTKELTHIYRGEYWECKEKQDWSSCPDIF
Sequence of UniProt P35580 (P35580 whole entry, looked up): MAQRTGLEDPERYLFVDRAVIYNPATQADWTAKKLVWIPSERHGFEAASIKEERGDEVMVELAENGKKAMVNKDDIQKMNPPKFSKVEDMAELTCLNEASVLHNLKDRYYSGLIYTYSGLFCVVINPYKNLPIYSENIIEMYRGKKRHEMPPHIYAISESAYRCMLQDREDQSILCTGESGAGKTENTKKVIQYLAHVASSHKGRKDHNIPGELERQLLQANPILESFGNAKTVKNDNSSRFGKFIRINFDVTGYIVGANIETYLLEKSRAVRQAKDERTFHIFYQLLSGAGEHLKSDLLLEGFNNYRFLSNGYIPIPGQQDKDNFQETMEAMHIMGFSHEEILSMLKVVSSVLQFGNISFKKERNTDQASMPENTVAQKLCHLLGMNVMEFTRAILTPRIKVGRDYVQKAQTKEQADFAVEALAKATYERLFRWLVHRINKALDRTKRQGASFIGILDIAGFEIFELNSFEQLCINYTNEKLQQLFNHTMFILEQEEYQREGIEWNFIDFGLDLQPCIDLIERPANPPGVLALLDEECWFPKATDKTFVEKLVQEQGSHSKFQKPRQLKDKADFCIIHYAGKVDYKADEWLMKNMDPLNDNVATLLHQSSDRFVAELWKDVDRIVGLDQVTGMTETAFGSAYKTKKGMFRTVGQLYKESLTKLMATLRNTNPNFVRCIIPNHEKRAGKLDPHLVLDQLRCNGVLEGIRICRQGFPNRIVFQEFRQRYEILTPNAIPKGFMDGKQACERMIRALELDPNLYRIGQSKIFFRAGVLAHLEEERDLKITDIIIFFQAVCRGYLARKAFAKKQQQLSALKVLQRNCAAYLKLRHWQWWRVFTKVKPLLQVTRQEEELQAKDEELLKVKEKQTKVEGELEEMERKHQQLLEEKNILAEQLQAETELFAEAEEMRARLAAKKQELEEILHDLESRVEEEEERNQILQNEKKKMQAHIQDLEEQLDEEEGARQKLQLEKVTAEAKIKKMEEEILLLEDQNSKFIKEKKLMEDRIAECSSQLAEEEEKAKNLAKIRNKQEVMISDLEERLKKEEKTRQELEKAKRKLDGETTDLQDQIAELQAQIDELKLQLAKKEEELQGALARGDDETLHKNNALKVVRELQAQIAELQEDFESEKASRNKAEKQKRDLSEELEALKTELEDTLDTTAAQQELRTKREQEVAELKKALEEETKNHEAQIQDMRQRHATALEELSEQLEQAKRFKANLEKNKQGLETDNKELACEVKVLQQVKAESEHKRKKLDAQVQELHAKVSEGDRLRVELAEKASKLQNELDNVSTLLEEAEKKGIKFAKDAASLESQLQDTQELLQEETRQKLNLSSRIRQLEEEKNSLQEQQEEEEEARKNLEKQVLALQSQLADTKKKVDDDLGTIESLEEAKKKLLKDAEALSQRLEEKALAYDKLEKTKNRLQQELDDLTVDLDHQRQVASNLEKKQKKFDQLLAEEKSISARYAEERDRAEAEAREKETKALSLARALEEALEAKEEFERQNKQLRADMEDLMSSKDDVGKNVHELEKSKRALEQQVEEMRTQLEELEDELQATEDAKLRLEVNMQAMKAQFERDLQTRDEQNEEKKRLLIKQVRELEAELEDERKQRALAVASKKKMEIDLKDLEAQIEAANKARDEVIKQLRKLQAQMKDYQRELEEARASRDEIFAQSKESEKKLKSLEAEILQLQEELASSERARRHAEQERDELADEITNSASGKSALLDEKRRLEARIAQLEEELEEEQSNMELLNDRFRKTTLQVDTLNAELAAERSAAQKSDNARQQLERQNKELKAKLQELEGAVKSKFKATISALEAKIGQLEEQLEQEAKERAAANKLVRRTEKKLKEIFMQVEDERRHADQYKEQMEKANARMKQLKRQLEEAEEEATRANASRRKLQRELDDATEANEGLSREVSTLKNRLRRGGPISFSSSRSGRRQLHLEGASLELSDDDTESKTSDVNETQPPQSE

Target	log2 fold change (erlotinib)	log2 fold change [1]	log2 fold change [2]	log2 fold change [3]	log2 fold change [4]	log2 fold change [5]	log2 fold change [6]	log2 fold change [7]	log2 fold change [8]	log2 fold change [9]	log2 fold change (IRAK-1-4 Inhibitor I)	log2 fold change (ibrutinib)	log2 fold change [10]	log2 fold change (ralimetinib)	log2 fold change [11]	log2 fold change [12]	log2 fold change [13]	log2 fold change (pinometostat)	log2 fold change [14]	log2 fold change [15]
MYH10 isoform 3 (UniProt P35580)	-0.002	0.043	0.089	-0.032	0.006	0.01	0.034	0.021	0.015	-0.024	0.024	-0.022	-0.011	-0.04	-0.069	-0.05	-0.001	-0.015	-0.019	-0.024
MRPS12 (UniProt O15235)	-0.013	0.008	-0.13	0.095	-0.052	0.018	0.099	0.165	0.025	-0.063	0.05	-0.031	-0.033	-0.017	-0.053	-0.123	0.092	0.111	0.014	-0.224
NEDD4 isoform 4 (UniProt P46934)	-0.024	0.067	0.048	-0.011	0.052	0.066	0.048	-0.001	0.003	-0.053	0.002	-0.038	0.02	-0.014	-0.027	-0.124	0.019	-0.03	-0.025	-0.065
OPHN1 (UniProt O60890)	0.022	-0.155	0.101	-0.009	0.24	0.03	-0.007	0.039	0.044	0.04	-0.086	-0.145	-0.021	-0.033	-0.146	0.12	-0.042	-0.062	-0.034	0.069
OTUD6B (UniProt Q8N6M0)	0.053	0.117	-0.103	0.019	0.142	0.032	-0.001	0.051	-0.014	-0.055	-0.046	-0.017	-0.02	0.036	-0.049	-0.269 (active)	0.029	0.053	0.078	-0.015
ORC3 isoform 2 (UniProt Q9UBD5)	0.134	-0.068	-0.024	-0.021	0.214	0.042	0.013	0.072	-0.013	0.07	-0.113	-0.015	-0.132	-0.059	-0.383	-0.338	-0.013	0.012	0.045	-0.049
OSBPL8 (UniProt Q9BZF1)	0.243	0.156	-0.212	0.021	0.005	-0.028	0.077	-0.005	-0.048	-0.085	-0.148	-0.042	-0.204	0.199	-0.019	-0.378	0.046	0.201	-0.076	0.045
OSBP (UniProt P22059)	-0.059	0.111	0.063	0.109	-0.009	0.019	-0.027	-0.042	-0.001	0.013	0	-0.067	-0.029	-0.009	-0.076	0.091	0.017	-0.002	-0.052	0.024
MMS19 isoform 8 (UniProt Q96T76)	-0.01	0.001	0.044	-0.025	0.113	0.053	0.05	0.016	-0.01	-0.01	-0.141	-0.029	-0.028	0.078	-0.082	-0.216	0.006	0.084	-0.018	0.011
NUDT1 (UniProt P36639)	0.164	-0.018	0.135	-0.068	0	-0.032	0.055	0.187	-0.009	1.01 (active)	0.025	0.943 (active)	0.816 (active)	1.69 (active)	-0.263	0.946 (active)	-0.082	-0.017	-0.069	0.074
NASP (UniProt P49321)	-0.018	0.048	0.079	-0.018	-0.02	0.059	-0.018	-0.004	0.001	-0.022	0.01	-0.044	0.033	0.019	-0.004	-0.05	-0.009	-0.048	-0.021	-0.09
OSTM1 (UniProt Q86WC4)	0.034	0.111	0.077	0.107	-0.106	0.001	0.044	-0.047	-0.035	-0.002	0.05	-0.006	0.013	0.042	-0.081	-0.041	0.079	-0.056	0.015	-0.024
NOP56 (UniProt O00567)	-0.093	-0.012	-0.676 (active)	0.087	-0.232	0.045	-0.164	-0.109	-0.111	-0.15	-0.03	0.025	0.015	0.082	0.108	0.202	0.234	0.198	0.086	0.187
NUP160 (UniProt Q12769)	0.001	0.022	0.01	-0.024	-0.006	0.045	-0.017	-0.091	-0.085	-0.025	-0.03	-0.041	-0.13	-0.002	-0.032	-0.137	-0.01	0.058	0.001	-0.012
NDUFA12 (UniProt Q9UI09)	-0.014	0.011	0.016	0.147	0.075	0.001	0.061	-0.007	0.028	-0.031	0.05	-0.078	-0.04	-0.043	-0.128	-0.31 (active)	0.021	-0.06	-0.012	0.122
MTHFD1 (UniProt P11586)	0.06	0.058	0.074	-0.019	0.019	-0.021	0.05	0.01	0.013	0.032	0.01	-0.014	-0.068	-0.001	-0.082	-0.102	-0.005	-0.034	-0.023	0.073
